In PubChem BioAssay AID2284419 (EPA ToxCast):
Inconclusive results are not listed. Activity calls are given as the source filed them. How the source made its calls: active means hit-call score of the fitted dose curve at least 0.9, where 1 is the maximum; inconclusive means response in the unintended direction; inactive means score below 0.9.

Tested on: SRY-box transcription factor 2 (SOX2) Protein Expression, Deisenroth Lab, SOX2 (gene 6657)
Test: CCTE_Deisenroth_DEVTOX-GLR_Meso_SOX2: CCTE's DevTox GLR-Meso Assay Evaluation of SRY-box transcription factor 2 (SOX2) Protein Expression, Deisenroth Lab
Experimental: CCTE_Deisenroth_DEVTOX-GLR_Meso assay is a cell-based, multiplex-readout assay that uses RUES2-GLR, a human pluripotent cell line, with measurements taken at 48 hours after chemical dosing in a 384-well microplateCCTE_Deisenroth_DEVTOX-GLR_Meso_SOX2 is 1 of 4 assay components calculated from the CCTE_Deisenroth_DEVTOX-GLR_Meso assay and it measures an the percentage of cells in an ectoderm state. Using a type of inducible fluorescent protein reporter, gain-of-signal activity can be used to understand changes in gene expression with fluorescent microscopy. The percentage of SOX2+ cells are determined by calculating the number of SOX2+ cells divided by the cell count. To generalize the intended target to other relatable targets, this assay component is annotated to the transcription factor intended target family, where the subfamily is SRY-related HMG-box.Data from the assay component CCTE_Deisenroth_DEVTOX-GLR_Meso_SOX2 was analyzed as 1 assay endpoint. The endpoint is the percent SOX2+ cell population minus the 0.2% DMSO control in the CCTE_Deisenroth_DEVTOX-GLR_Meso assay. Furthermore, this assay endpoint can be referred to as a secondary readout, because this assay has produced multiple assay endpoints where this one serves as a measure of ectoderm differentiation.
All assay protocols are aligned to the DevTox GLR-Endo assay workflow. Cells are seeded into 384-well microplates for 24 hours prior to initiating differentiation in defined media for a total duration of 48 hours. A total of two chemical exposures are administered in 24-hour intervals during the 48-hour differentiation period. At the assay termination point, cells are fixed and stained with a fluorescent dye demarcating the nucleus. High-content imaging is used to acquire brightfield and fluorescent channel images across 5 fields per well. Cell identification and mean biomarker fluorescence intensities are calculated with image analysis software to determine the total cell counts for viability assessment and the biomarker expression frequency for each lineage-dependent assay. A typical experimental design tests a 10-point concentration series (1 nM - 200 uM) for 28 compounds in single technical replicate. Assay plate controls include non-differentiated pluripotent cells (baseline control), lineage-specific differentiated cells (differentiation control), and DMSO solvent exposed differentiated cells (solvent control). Experiments typically comprise a minimum of four experimental replicates (n=4).

| Compound | AC50 | outcome |
| --- | --- | --- |
| CCN(CC)CCNC(=O)c1c(C)[nH]c(/C=C2\C(=O)Nc3ccc(F)cc32)c1C | 0.194 µM (active) | – |
| CC1=C(/C=C/C(C)=C/C=C/C(C)=C\C(=O)O)C(C)(C)CCC1 | 18.8 µM (active) | – |
| CC1=C(/C=C/C(C)=C/C=C/C(C)=C/C(=O)O)C(C)(C)CCC1 | 7.53 µM (active) | – |
| CN(Cc1cnc2nc(N)nc(N)c2n1)c1ccc(C(=O)N[C@@H](CCC(=O)O)C(=O)O)cc1 | 0.0688 µM (active) | – |
| CC1(C)S[C@@H]2[C@H](NC(=O)Cc3ccccc3)C(=O)N2[C@H]1C(=O)O | – | inactive |
| O=C1CCC(N2C(=O)c3ccccc3C2=O)C(=O)N1 (stereo not given) | – | inactive |
| Nc1cccc2c1C(=O)N(C1CCC(=O)NC1=O)C2=O (stereo not given) | – | inactive |
| O=c1[nH]cc(F)c(=O)[nH]1 | 19.9 µM (active) | – |
| CC(C)(c1ccc(O)cc1)c1ccc(O)cc1 | 56.6 µM (active) | – |
| O=C1NC(=O)C(c2ccccc2)(c2ccccc2)N1 | 180 µM (active) | – |
| CC(=O)Nc1ccc(O)cc1 | – | inactive |
| Nc1nc2ncc(CNc3ccc(C(=O)N[C@@H](CCC(=O)O)C(=O)O)cc3)nc2c(=O)[nH]1 | – | inactive |
| CC/C(=C(/CC)c1ccc(O)cc1)c1ccc(O)cc1 | 3.63 µM (active) | – |
| CS(=O)(=O)OCCCCOS(C)(=O)=O | 124 µM (active) | – |
| O=C1NS(=O)(=O)c2ccccc21 | – | inactive |
